Reference: PubChem BioAssay (NCI)
Compounds without any hit were thinned out: in the full panel of roughly 83,000, 20% have a hit.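 For each line, cells grew in 96-well plates with the test compound present at a single concentration for 48 hours.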 A number with no mark means an inactive call. The source made the active and inactive calls. Rule for the calls: active = growth percent below 10; inactive = the rest.

Each compound was assayed on MDA-MB-468 breast (assay: NCI-60 one-dose screen, 48 h (100 = growth as untreated, 0 = no growth, -100 = all killed)). Details: 10 µM unless noted.

SMILES	growth
CN1CCN(c2ccc(C(=O)Nc3cccc(C#Cc4cccc5[nH]nc(N)c45)c3)cc2C(F)(F)F)CC1	-26.6% (active)
CCOC(=O)c1nc2c3ccccc3ccn2c1C(=O)OCC	109%
COc1ccc(C(=O)C(C#N)c2cc(OC)c(OC)c(OC)c2)cc1 (stereo not given)	102%
CN(C)CCOC(=O)Nc1ccc(Cl)cc1	104%
COc1cccc(C(=O)Nc2ccc(CN3CCc4nc5cc(OC)c(OC)cc5cc43)cc2)c1	63.6%
COc1cc(C2N=C(NNc3ccccc3)NC(C)=C2C(C)=O)ccc1O (stereo not given)	93.3%
COc1cccc(NCc2nnc(Nc3ccc(Cl)cc3)c3ccccc23)c1	-21.9% (active)
CN(C)c1ccc(-c2c(C#N)c(N)n3nc(N)c(C#N)c3c2C#N)cc1	81.3%
CCOC(=O)CNC(=O)CCCCSc1ncnc2nc[nH]c12	95.4%
CCCCCCCC(=O)SCC/C=C/[C@@H]1CC(=O)NCc2cccc(n2)CN(Cc2ccc3ccccc3c2)CC(=O)N[C@@H](C(C)C)C(=O)O1	7.6% (active)
COc1nc2c(c(=O)n1C)CN(c1ccccc1)C(=O)C(C)N2 (stereo not given)	86.3%
COc1cc(/C=C/C(=O)c2ccc(Nc3nc(NCCO)nc(N4CCOCC4)n3)cc2)cc(OC)c1OC	2.9% (active)
CCOC(=O)C(C(=O)OCC)C1CCCCC1	105%
CC/C=C\C[C@@H](O)C/C=C1/C(=O)C=C[C@H]1C/C=C\CCCC(=O)OC	15.9%
N#Cc1c(-c2ccc(Br)cc2)cc(-c2c[nH]c3ccccc23)nc1N	7.56% (active)
Nc1nc(N)nc(NCc2ccccc2)n1	114%
COc1cc(/C=C/C(=O)/C=C/c2ccc(-n3ccnc3C)cc2)ccc1O	24.4%
C=C(C)[C@@H]1CC[C@]2(C)[C@H](CC(=O)N[C@H]3[C@@H]4C[C@](C)(C(=O)OC)CC[C@]4(C)CC[C@]32C)[C@@]1(C)CCC#N	83.3%
Cc1csc(Nc2nc(-c3cccc(Br)c3)nc(C(Cl)(Cl)Cl)n2)n1	-29.8% (active)
Cc1ccc(SC2c3ccc(C)cc3Oc3nc(N)c(C#N)c(N)c32)cc1 (stereo not given)	-36.5% (active)

SMILES	growth
CC(=O)N1N=C(C2C(=O)N(C)C(=O)N(C)C2=O)CC1c1ccccc1C(=O)O (stereo not given)	114%
O=CN1N=C(c2cccc(Nc3ccnc4cc(Cl)ccc34)c2)CC1c1ccc(Cl)cc1 (stereo not given)	-4.05% (active)
Cn1c(N2N=C(c3ccc(Cl)cc3)CC2c2ccccc2)nc(-c2ccccc2)c(C#N)c1=O (stereo not given)	74%
N#C/C(=C\c1ccc2c(c1)OCO2)n1nnc2cc(F)c(F)cc21	6.05% (active)
Cl.Fc1c[c-]c(-c2ccccn2)c(F)c1.[Pt].c1ccc([PH+](C[PH+](c2ccccc2)c2ccccc2)c2ccccc2)cc1	-75.7% (active)
CCCCCC(=O)OCCC1CCCCC1	99%
Cc1cc(NS(=O)(=O)c2ccc(-c3cnc(C4CC4)o3)cc2)ccc1Cl	-6.6% (active)
Cc1nc2cc(Nc3nc(N4CCOCC4)nc(N4CCN(C)CC4)n3)ccc2n1Cc1ccccc1	111%
C#Cc1nc(C2=C(C)/C(=N/OCc3ccccc3)CC2)cs1	54.5%
COc1cc2cc(NCc3ccc(OC(F)F)cc3)nc(C)c2cc1OC	64.4%
Clc1ccccc1-c1cnn2cc(-c3ccccc3)cnc12	90.8%
Brc1ccc(C2CC(c3cccc(Nc4ccncc4)c3)=NN2c2ccccc2)cc1 (stereo not given)	78.2%
Cc1nc(Nc2cccnc2)sc1C(=O)/C=C/c1ccc(Cl)cc1	11.8%
CN(C)CCC(=O)c1ccc([N+](=O)[O-])cc1	86.5%
COc1ccc2c(c1)C(=O)c1c-2c(OCCN2CCCCC2)nc2ccc(OC)cc12	-10.6% (active)
CC(C)CCC[C@@H](C)[C@H]1CC[C@H]2[C@@H]3CC=C4c5sc(Nc6cc(C(F)(F)F)cc(C(F)(F)F)c6)nc5CC[C@]4(C)[C@H]3CC[C@]12C	105%
CCOC(=O)C1=C(C)N2C(=NC3=C(CCC/C3=C\c3ccc(Cl)cc3)C2c2ccc(Cl)cc2)S1 (stereo not given)	4.45% (active)
Cc1sc2c(c1C)c(=O)nc1c(-c3nc4ccccc4s3)n[nH]n12	101%
CSc1nc2ccc(C)cc2cc1/C=C1/C=C(c2ccccc2)NC1=O	49.1%
Cc1ccc(-c2nc(N3CCNCC3)c3oc(-c4ccccc4)nc3n2)cc1	-31.4% (active)
